This is a sample that favours compounds with a hit; in the whole collection about 0.9% have one here.
RGS12 GoLoco inh = inhibitors of human Gai1-RGS12 GoLoco interaction (red fluorophore) | P63096 | Gai1:RGS12 GoLoco peptide FP, rhodamine, 10 min | Potency, µM (doses to about 61.6 µM), for the others: at the top dose activity, negative = inhibition, actives largely listed as inhibitors | hit rate 0.44% among 230,000 | AID 880; active means well fitted inhibition curve with a large enough effect, not every such curve was filed as active; inactive means no such curve, though single readings can be large or run the other way; further: nearly all actives have a fitted effect of over 30% in size
BLM helicase inh = Bloom syndrome helicase (human) inhibition; Potency, µM (highest dose often 56.1 µM), for inactives: top-dose activity change, negative = inhibition, usual class: inhibitors; hit rate 0.2% among 350,000; P54132; recombinant BLM DNA unwinding, fluorescence dequenching;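 further: plate controls were vehicle for no effect and no enzyme for full effect; nearly all actives have a fitted effect of over 35% in size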
APE1 inh = blocks human APE1 abasic DNA cleavage | recombinant APE1, TAMRA/BHQ-2 abasic DNA cleavage fluorescence | Potency, µM (titrated, usually from 65.8 µM), for inactives: at the highest dose activity change, negative = inhibition, hits mostly inhibitors | hit rate 0.35% among 350,000 | AID 2517;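 further: plate controls were vehicle for no effect and reference inhibitor for full effect; nearly all actives have a fitted effect of over 55% in size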
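Quantitative HTS: incision of a TAMRA/BHQ-2 double-stranded substrate bearing a tetrahydrofuran abasic site by 0.75 nM APE1 raises fluorescence. Substrate 50 nM final, added after 15 min compound preincubation at room temperature; progress as third-minus-first kinetic read difference.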
TexasRed fluor = alters Texas Red total fluorescence, flagging assay interference; TRb/SRC2 Texas Red total fluorescence interference; Potency, µM (top dose mostly 106 µM), without a hit: at the highest dose fluorescence change, negative = quenching; hit rate 0.29% among 280,000; active means well fitted curve in either direction with a large enough effect; inconclusive means small, poorly fitted or top-dose-only effect
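Flags fluorescent or light-absorbing compounds by total fluorescence, S + 2P, at 555 nm excitation and 632 nm emission. Mixture: 20 nM Texas Red SRC2 peptide, 0.6 uM human TRb LBD, 1 uM T3, 5% DMSO; compound exposure 5 h at ambient temperature.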
RECQ1 helicase = inhibitors of human RECQ1 DNA helicase | P46063 | RECQ1 DNA unwinding, red fluorescence kinetic read | Potency, µM (series often up to 57.3 µM), for inactives: at the top dose activity, negative = inhibition, actives largely listed as inhibitors | hit rate 0.54% among 240,000 | AID 2549;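 further: plate controls were vehicle for no effect and no enzyme for full effect; nearly all actives have a fitted effect of over 30% in size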
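RECQ1T1 50 nM; forked duplex (20 bp + 30-nt ss tails) 200 nM, ATP 2 mM final; pH 8.0, 2 mM MgCl2, 2.5 ug/ml poly(dI-dC); 15 min compound preincubation; discontinuous kinetic read over 2 h at RT.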
TRb SRC2 PPI = disrupts binding of human TR beta to SRC2; P10828; TRbeta-SRC2 peptide binding, fluorescence polarization; receptor liganded with 1 µM T3; Potency, µM (top dose mostly 106 µM), for inactives: top-dose activity change, negative = inhibition, most hits filed as inhibitors; hit rate 0.065% among 280,000;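 further: plate controls were bound peptide for no effect and peptide without receptor for full effect; nearly all actives have a fitted effect of over 50% in size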
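Compounds were added to 0.6 uM TRb ligand-binding domain and 20 nM Texas Red-labeled SRC2 peptide in Tris buffer containing 1 uM T3, incubated 5 hr at ambient temperature, then read by fluorescence polarization.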
* = called active by the depositor; i = inactive; ? = inconclusive; . = no result given; ! = repeats disagree; [ ] = another dose, or the depositor's remark. Unless noted, the call rests on the fitted dose curve; in most records, active means well fitted curve in the direction sought with a large enough effect; inconclusive means small, poorly fitted or top-dose-only effect, or another doubt; inactive means no such curve, though single readings can be large; an effect the other way counts as inactive or inconclusive. Unless noted, on the % scale 0 is the no-effect control and ±100 the full control effect; potency means the concentration at half of the fitted maximal effect.

SMILES	RGS12 GoLoco inh	BLM helicase inh	APE1 inh	TexasRed fluor	RECQ1 helicase	TRb SRC2 PPI
CC(C)(C)c1cc(=O)n(-c2ccccc2)[nH]1	-16.5%	17.8µM*	-9.5%	-3.3%	i	-4.1%
Cc1ccccc1-c1ccnc2c(-c3ccc(F)cc3)c(C)nn12	.	-9.0%	.	11.2µM*[quencher]	.	-17.3%
C/C=C/C=C/CCCCCCCO	.	.	.	-4.8%[201 µM]	.	3.4%[201 µM]
CCCSCCCNC(=O)C1CCN(C(=O)c2cc3sccc3n2C)CC1	.	-8.1%	.	31.6µM*[quencher]	.	-8.8%
COc1ccc2c(c1)c1c(c(=O)n(Cc3ccccc3)c(=O)n1CC(=O)Nc1ccccc1F)n2C	.	-2.2%	.	0.3%	.	1.6%
Oc1cccc2ccc[n+](CC(O)Cn3c4ccccc4c4ccccc43)c12 (stereo unspecified)	19.3%	-17.9%	10.0%	0.891µM*[quencher]	-10.5%	-11.6%
CC(=O)C1(O)Cc2c(O)c3c(c(O)c2C(OC2CC(N)C(O)C(C)O2)C1)C(=O)c1c(O)cccc1C3=O (stereo unspecified)	.	?	.	44.7µM*[fluorescent]	.	25.1µM*
CCc1ccccc1NC(=O)N1CCOc2ccccc21	.	-3.6%	.	0.0089µM*[quencher]	.	-0.1%
Oc1ccc2ccccc2c1/C=N/c1nccs1	-11.5%	-7.2%	-1.0%	?	i	35.5µM*
COc1cccc2c(=S)c(CCC(C)=O)c(C)[nH]c12	-22.6%	2.8%	6.9%	2.82µM*[quencher]	-11.3%	-16.6%[53 µM]
O=C1CCCC=C1[C@@H](O)C1CCCCC1	.	-0.5%[12.4 µM]	0.3%[12.4 µM]	0.7%[11.2 µM]	15.2%[11.5 µM]	1.2%[11.2 µM]
CCCCCCCCCCCCCCCCCCN	.	.	.	0.8%[201 µM]	.	3.8%[201 µM]
Oc1ccccc1N=Cc1c(O)ccc2ccccc12	26.0%	-5.9%	11.0%	-7.9%	-3.8%	5.4%
Clc1cccc(CSc2nncn3c2cc2sccc23)c1	.	-2.2%	.	-1.0%	.	1.2%
C=CC[C@@H]1[C@H](O)CC[C@@]2(C)[C@H]1CC[C@@H]1[C@@H]2CC[C@]2(C)C([C@H](C)CCCC(C)C)CC[C@@H]12 (stereo partly specified)	-2.3%	.	-6.5%	-1.9%	16.0%	0.7%
CCOC(=O)N1CCC(NC(=O)c2cnn(-c3ccc(F)cc3F)c2C2CCN(C(=O)OC(C)(C)C)CC2)CC1	.	-7.7%	.	-12.3%	.	0.7%
CC(=O)[C@H]1[C@@H]2C(=O)N(c3cccc(Cl)c3)C(=O)[C@@H]2[C@H]2c3ccccc3C=CN21	123.0%	-21.1%	?	-0.1%	-20.7%	-4.3%
CC1CN(C(=O)CCC(=O)NCc2cccc(Cl)c2)c2ccccc2S1 (stereo unspecified)	.	-5.4%	.	28.2µM*[quencher]	.	-13.0%
Cc1ccc(-c2nn(-c3ccccc3)cc2/C=C2\SC(=S)N(CC(=O)O)C2=O)cc1	9.3%	-1.9%	?	-2.7%	-0.4%	12.6%
Cc1ccnc(NS(=O)(=O)c2ccc(NC(=O)C3CCCCC3)cc2)n1	7.4%	-0.8%	-0.2%	-1.0%	-1.5%	-3.0%
CCOC(=O)C1=CC(OC(CC)CC)C(NC(C)=O)C(N)C1 (stereo unspecified)	31.6µM*	2.0%	.	-1.5%	-2.9%	-0.5%
COC(=O)/C(=N/Nc1ccccc1Cl)Sc1nnc(C(O)c2ccccc2)n1-c1ccccc1 (stereo unspecified)	16.3%	-6.1%	0.6%	35.5µM*[quencher]	-3.3%	-12.7%[53 µM]
CCOC(=O)c1c(-c2ccc(C)cc2)csc1NC(=O)c1cc(=O)c2ccc(C)cc2o1	.	-1.8%	.	35.5µM*[quencher]	.	-9.7%
Cc1cccc(C)c1-n1c(SCC(=O)Nc2ccc(C(=O)O)cc2)nnc1-c1ccc([S+](=O)([O-])N2CCCC2)cc1	.	.	23.8%	.	.	.
CCn1c(C)cc(/C=C2\SC(=O)N(CC(=O)Nc3ccc(C)c(C)c3)C2=O)c1C	-2.6%	-5.2%	-0.6%	-2.0%	-1.5%	-10.2%
CC(C)(C)C(=O)C1C(=O)c2ccccc2C1=O	10µM*	.	-1.1%	-1.4%	5.1%	-3.3%
COCCn1c(C)cc(C(=O)COC(=O)c2ccc(S(=O)(=O)N(C)C)cc2)c1C	.	.	45.8%	.	.	.
CCOC(=O)C1CCN(c2nc(N)c3c(N)nc(SCC(=O)O)cc3c2C#N)CC1	54.4%	25.1µM*	?	-5.4%	?	-14.0%
CC1(C)N=C(N)N=C(N)N1c1cccc(OCc2cccc([N+](=O)[O-])c2)c1	3.7%[14.2 µM]	.	.	.	.	.

Bioassay records: PubChem, National Center for Advancing Translational Sciences (NCATS)
